Screening data deposited in PubChem by ICCB-Longwood Screening Facility, Harvard Medical School.
Sampled rows, rich in hits. Any-hit rate of the full collection: about 1.4%.
MenB inh – inhibitors of Mycobacterium tuberculosis MenB enzyme | inhibition, % (test concentration not listed) | P9WNP5 | AID 540299 | MenB enzyme assay, absorbance read-out | hit rate 0.43% among 100,000; in the data active = inhibition above about 21%, passing the limit was not always enough
Mtb MbtI inh – blocks the Mycobacterium tuberculosis siderophore enzyme MbtI | purified MbtI enzyme, fluorescence intensity read-out | hit rate 0.89% among 100,000 | inhibition, % (test concentration not listed); in the data active = inhibition mostly above about 56%, no sharp cut-off; inactive = mostly below about 77%
Target sequence (P9WFX0 whole entry, looked up): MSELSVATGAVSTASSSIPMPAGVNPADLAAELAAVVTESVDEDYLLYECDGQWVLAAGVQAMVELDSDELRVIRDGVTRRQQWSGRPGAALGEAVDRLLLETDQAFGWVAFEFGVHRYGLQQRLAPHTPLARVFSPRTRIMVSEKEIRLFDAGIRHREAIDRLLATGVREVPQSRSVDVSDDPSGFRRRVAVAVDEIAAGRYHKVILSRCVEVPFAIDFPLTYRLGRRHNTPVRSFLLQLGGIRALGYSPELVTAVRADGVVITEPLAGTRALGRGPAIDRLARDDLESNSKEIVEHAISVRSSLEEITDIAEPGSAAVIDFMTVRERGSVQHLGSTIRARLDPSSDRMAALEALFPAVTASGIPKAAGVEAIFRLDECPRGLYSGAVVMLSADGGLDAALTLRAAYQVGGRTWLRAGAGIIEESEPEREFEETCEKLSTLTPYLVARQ
Polio RdRp inh – inhibitors of poliovirus RNA polymerase binding and polymerization. hit rate 0.66% among 150,000. % elongation, % (compound at 16.7 µg/mL). poliovirus polymerase elongation, fluorescence polarization; active compounds read low. AID 588519. P03300; in the data active = % elongation below about 90%
Starred values were filed as active, the others as inactive; ! = a repeat was not active.

For Cc1ccc(C2=N/C(=C\c3c(C)nn(-c4ccccc4)c3N3CCCC3)C(=O)O2)s1 the results were MenB inh -11.2, Mtb MbtI inh -1.5 and Polio RdRp inh 28.0*.
Screening COc1ccc(-c2nnc(SCC(=O)N3CC(C)OC(C)C3)n2C2CCCCC2)cc1OC (centres undefined) returned MenB inh -28.0, Mtb MbtI inh 2.5 and Polio RdRp inh 105.0.
Screening CCOc1cc(N2CCOCC2)c(OCC)cc1NC(=O)COC(=O)CN=C1NS(=O)(=O)c2ccccc21 returned MenB inh -31.4, Mtb MbtI inh -5.3 and Polio RdRp inh 103.0.
`C#CC(=O)OCC(=O)Nc1ccc(C)c(C)c1` gave MenB inh -25.5, Mtb MbtI inh 65.5* and Polio RdRp inh 89.0*.
`CC12CCC(=O)N1C(C(=O)O)Cc1c2[nH]c2ccccc12` (centres undefined) gave MenB inh -18.4, Mtb MbtI inh -5.4 and Polio RdRp inh 85.0*.
`N/C(=N\C(=S)Nc1ccccc1)N1CCOCC1` gave MenB inh -26.3, Mtb MbtI inh -1.1 and Polio RdRp inh 103.0.
For CN(Cc1ccccc1)C(=O)COc1ccc(S(=O)(=O)N2CCCC2)cc1 the results were MenB inh 40.5*, Mtb MbtI inh -3.3 and Polio RdRp inh 100.0.
`CC(Sc1nc2cc(Cl)ccc2n1Cc1ccccc1)C(=O)NC(N)=O` (centres undefined) gave MenB inh -5.6, Mtb MbtI inh -9.0 and Polio RdRp inh 104.0.
`COc1cc(/C=N\n2cn[nH]c2=S)cc(OC)c1OC` gave MenB inh -12.5, Mtb MbtI inh 25.4 and Polio RdRp inh 100.0.
`Cc1ccc(S(=O)(=O)N(C)c2c(C)ccc(S(=O)(=O)n3nc(C)cc3C)c2C)cc1` gave MenB inh 38.8*, Mtb MbtI inh -4.5 and Polio RdRp inh 101.0.
Screening CN(C)CCCNC1=CC(=O)OC12CCCCC2 returned MenB inh 6.3, Mtb MbtI inh -5.7 and Polio RdRp inh 103.0.
Screening CCN(CCCNC(=O)c1cc2c(=O)[nH]c3ccc(C)cc3c2s1)Cc1ccccc1 returned Polio RdRp inh 87.0*.
For Cn1c2ccc(F)cc2c2n[nH]c(=S)nc21 the results were MenB inh -26.1, Mtb MbtI inh 18.8 and Polio RdRp inh 104.0.
CCCNC(=O)N(C)c1ncnnc1NC was read as MenB inh 28.8*, Mtb MbtI inh -3.9 and Polio RdRp inh 100.0.
COc1cc(C(=O)OCc2nnc(-c3ccccc3)o2)ccc1OCC(=O)Nc1ccc(F)cc1 was read as MenB inh -3.9, Mtb MbtI inh 10.8 and Polio RdRp inh 101.0.
For CC(C)C1CC(CCN2C(=O)CCC2=O)(c2ccccc2)CCO1 (centres undefined) the results were MenB inh 2.2, Mtb MbtI inh -6.2 and Polio RdRp inh 100.0.
Screening CCOCc1c(C(=O)OCC(=O)c2ccccc2)oc2ccccc12 returned MenB inh -26.9, Mtb MbtI inh 103.3 and Polio RdRp inh 102.0.
O=C(O)/C=C\C(=O)Nc1cccc(C(F)(F)F)c1 was read as Mtb MbtI inh -3.4 and Polio RdRp inh 100.0.
`O=c1[nH]c(SCc2ccccc2)nc2c1CCCC2` gave Polio RdRp inh 111.0.
For CCCOc1ccc(C(=O)CCN(C)C)cc1 the results were MenB inh -57.2, Mtb MbtI inh 59.0* and Polio RdRp inh 97.0.
For COC(=O)c1c(NC(=O)CCCOc2ccc(C)cc2)sc2c1C(C(=O)OC)CC2 (centres undefined) the results were Polio RdRp inh 71.0*.
Screening Cn1c(CNC(=O)c2ccccc2)n[nH]c1=S returned MenB inh 3.8, Mtb MbtI inh 36.1 and Polio RdRp inh 104.0.
`CC1CCN(C(=O)c2ccc(Br)cc2)CC1` gave MenB inh 35.8*, Mtb MbtI inh 4.4 and Polio RdRp inh 102.0.
For O=C1C2CCCN2C(=S)N1C1CCCCC1 (centres undefined) the results were MenB inh 31.5, Mtb MbtI inh 3.7 and Polio RdRp inh 102.0.
Screening O=C(Nc1ccc2nc(N3CCOCC3)sc2c1)c1cncn1-c1ccccc1 returned MenB inh -26.8, Mtb MbtI inh -2.6 and Polio RdRp inh 104.0.
CCc1cc2c(COC(=O)c3ccccn3)cc(=O)oc2cc1O was read as MenB inh -36.6, Mtb MbtI inh -58.2 and Polio RdRp inh 100.0.
`O=C(CSc1nnc(Cc2ccccc2)o1)c1ccccc1` gave MenB inh 7.0, Mtb MbtI inh -6.2 and Polio RdRp inh 102.0.
For CCCCSc1nnc(-c2ccc3[nH]c(C)c(C)c3c2)o1 the results were MenB inh -19.7, Mtb MbtI inh 6.9 and Polio RdRp inh 103.0.
Screening C=CCn1c(CSc2ccc(C)cc2)n[nH]c1=S returned MenB inh -75.2, Mtb MbtI inh 74.3* and Polio RdRp inh 96.0.
For Cc1ccc(/C(O)=C(\C#N)c2nc3ccccc3s2)cc1C the results were MenB inh 3.5, Mtb MbtI inh 8.8 and Polio RdRp inh 100.0.
`COCCn1c(C)cc(O)c(C(c2ccccc2)N2CCN(c3ccccc3)CC2)c1=O` (centres undefined) gave Polio RdRp inh 85.0*.
